# Assay results taken from PubChem BioAssay.
# Where “and” joins values, the source holds several entries; their conditions need not be identical. Identical values can stand only once. Calls of active or inactive are those of the source. Cut-off read from the data, not from the text of the source, unless noted: active = inhibition above about 80%; inactive = the rest.
# Experiments:
# [1] = sensitizers of A549 cells to miR-34 induction, primary screen, imaging, A549 dox-inducible miR-34, nuclei and caspase counts (AID 1347080;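 active = compounds whose cell count with miR-34 switched on is under 0.7 times the count with it off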); settings: A549 miR-34 inducible, Hoechst nuclei count, 48 h
# [2] = viability rescue of complex I mutant cybrids, primary screen, cell-based, galactose medium, ATP luminescence (AID 1645843;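 active = z-score of at least 1.8 in each of two replicates, scored against plate mean and spread of sample wells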;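 note: positive z means more ATP and so rescue of galactose-driven cybrid death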); settings: complex I mutant cybrid cells, 72 h, stronger effect = higher value
# [3] = LFS_MB_P medulloblastoma growth inhibition, cell-based, chromothripsis tumors, cisplatin or BGB combos (AID 1671449); settings: LFS_MB_P medulloblastoma cells;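 note: cells exposed for 96 hours; 0% = vehicle DMSO and 100% = killing by high DMSO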
# [4] = HDN33 neuroblastoma growth inhibition, cell-based, chromothripsis tumors, cisplatin or BGB combos (AID 1671450); settings: HDN33 neuroblastoma cells, stronger effect = higher value;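 note: cells exposed to compound for four days; 0% = vehicle DMSO and 100% = cell killing by high DMSO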
# [5] = ICB984 medulloblastoma cell growth inhibition, synergistic combos for chromothripsis tumors, cisplatin or BGB combos (AID 1671451; call rule not given here;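 note: cells exposed for 96 hours before readout; 0% = vehicle DMSO and 100% = killing by high DMSO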); settings: ICB984 medulloblastoma cells, drug combinations, stronger effect = higher value
# [6] = LFS_MB_1R medulloblastoma cell growth inhibition, synergistic combos for chromothripsis tumors, cisplatin or BGB combos (AID 1671452); settings: LFS_MB_1R medulloblastoma cells, stronger effect = higher value;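 note: cells exposed for 96 hours before readout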
# [7] = HTB85 osteosarcoma cell growth inhibition, synergistic combos for chromothripsis tumors, BGB or cisplatin IC20 combos (AID 1671453); settings: HTB85 osteosarcoma cells, drug combinations, stronger effect = higher value;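 note: cells exposed for 96 hours before readout; 0% = vehicle DMSO and 100% = high DMSO killing control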
# [8] = CRL2098 osteosarcoma cell growth inhibition, synergistic combos for chromothripsis tumors, BGB or cisplatin IC20 combos (AID 1671454); settings: CRL2098 osteosarcoma cells, drug combinations, stronger effect = higher value;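 note: cells exposed for 96 h before readout; 0% = vehicle DMSO and 100% = killing by high DMSO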
# [9] = HD-MB03 medulloblastoma cell growth inhibition, synergistic combos for chromothripsis tumors, BGB or cisplatin IC20 combos (AID 1671455; in the data active = inhibition above about 83%;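 note: 0% = vehicle DMSO and 100% = high DMSO as cytotoxic control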); settings: HD-MB03 medulloblastoma cells, stronger effect = higher value
# [10] = UWB1.289 ovarian carcinoma cell growth inhibition, synergistic combos for chromothripsis tumors, BGB or cisplatin combos (AID 1671456); settings: UWB1.289 ovarian carcinoma cells, stronger effect = higher value;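 note: cells exposed to compound for four days; 0% = vehicle DMSO and 100% = killing by high DMSO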
# [11] = LFS_MB_2R medulloblastoma cell growth inhibition, synergistic combos for chromothripsis tumors, cisplatin combos (AID 1671457); settings: LFS_MB_2R medulloblastoma cells, stronger effect = higher value;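 note: cells exposed to compound for four days before readout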
# [12] = MDA-MB-436 breast carcinoma cell growth inhibition, synergistic combos for chromothripsis tumors, BGB or cisplatin combos (AID 1671458; call rule not given here;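 note: cells exposed for 96 hours; 0% = vehicle DMSO and 100% = killing by high DMSO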); settings: MDA-MB-436 breast carcinoma growth inhibition, drug combinations, stronger effect = higher value
# [13] = UWB1.289_BRCA1 ovarian cancer growth, cell-based, BGB or cisplatin combinations (AID 1671459); settings: UWB1.289 BRCA1 ovarian carcinoma, drug combinations, stronger effect = higher value
# [14] = human astrocyte viability loss, single and combined drugs, cytotoxicity control for chromothriptic childhood tumor combination screen, cell-based, BGB or cisplatin IC20 combos (AID 1671460); settings: Human astrocytes, drug combinations, stronger effect = higher value;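 note: cells exposed to compounds for 96 hours before viability readout; 0% = vehicle and 100% = killing control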
# [15] = growth inhibition of BT084 medulloblastoma cells, cell-based, ICGC_MB145, cisplatin and BGB IC40 combos (AID 1671461); settings: drug combinations, at 0.5 µM, stronger effect = higher value;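 note: cells exposed to drugs for 96 hours; 0% = vehicle DMSO and 100% = high DMSO full killing control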
# [16] = measured here: combination with BGB IC40, at 0.05 µM
# [17] = measured here: combination with cisplatin, at 0.5 µM
# [18] = measured here: combination with cisplatin, at 5 µM
smiles,measurement,setting,value
COc1c(N2CC3CCCNC3C2)c(F)cc2c(=O)c(C(=O)O)cn(C3CC3)c12 (stereo not given),fold change,"[1]; stronger effect = lower value, cell number ratio, induced over uninduced",0.906 (inactive)
same,fold change,[1]; measured here: relative caspase fold change +Dox/-Dox,1.2
same,cell count,"[1]; measured here: total cells with miR-34 induction, stronger effect = lower value",9060
same,cell count,[1]; measured here: total cells without miR-34 induction,10000
same,z-score,[2],0.965 (inactive)
same,inhibition,"[3]; at 0.5 µM, stronger effect = higher value",79.9% (inactive) and -20.5% (inactive)
same,inhibition,"[3]; measured here: combination with BGB IC20, at 0.005 µM",-24.3% and -13.6%
same,inhibition,"[3]; measured here: combination with BGB IC40, at 0.005 µM",-13.7% and -15.3%
same,inhibition,[3]; [16],-23.7% and -12.1%
same,inhibition,"[3]; measured here: combination with cisplatin, at 0.5 µM, stronger effect = higher value",118% and -28.2%
same,inhibition,"[3]; measured here: combination with cisplatin, at 5 µM, stronger effect = higher value",-54.4% and -21.2%
same,inhibition,"[4]; BGB combo, at 5 µM",16.5% and -16.1%
same,inhibition,[4]; at 0.5 µM,-17.5% (inactive) and 7.5% (inactive)
same,inhibition,"[4]; cisplatin combo, at 5 µM",-9.22% and 17.7%
same,inhibition,"[4]; measured here: with BGB IC20 combination, at 0.5 µM",-4.15% and 11.4%
same,inhibition,"[4]; measured here: with cisplatin IC20 combination, at 0.5 µM",-25.5% and 15.3%
same,inhibition,"[4]; single agent, at 5 µM",17.2% and 9.26%
same,inhibition,"[5]; BGB IC20 combo, at 0.005 µM",-0.325% and -11.1%
same,inhibition,"[5]; BGB IC40 combo, at 0.005 µM",-5.95% and -17.1%
same,inhibition,"[5]; BGB IC40 combo, at 0.05 µM",-19.5% and -21.1%
same,inhibition,[5]; at 0.5 µM,-10.7% (inactive) and -20.7% (inactive)
same,inhibition,"[5]; cisplatin combo, at 0.05 µM",-23.8% and -21.1%
same,inhibition,"[5]; cisplatin combo, at 0.5 µM",-1.29% and -29.2%
same,inhibition,"[5]; cisplatin combo, at 5 µM",-29.8% and -8.73%
same,inhibition,"[5]; measured here: 5 uM single agent, at 5 µM",-4.57% and 0.836%
same,inhibition,[6]; at 0.5 µM,-18.3% (inactive) and -14.3% (inactive)
same,inhibition,[6]; [16],-0.314% and -2.89%
same,inhibition,[6]; [17],-10.2% and 25.8%
same,inhibition,[6]; [18],-57.1% and -57%
same,inhibition,[7]; at 0.5 µM,-1.92% (inactive) and -17.4% (inactive)
same,inhibition,"[7]; measured here: with BGB IC20, at 0.5 µM",0.476% and -45.2%
same,inhibition,"[7]; measured here: with BGB IC20, at 5 µM",-14.2% and 1.64%
same,inhibition,"[7]; measured here: with cisplatin IC20, at 0.5 µM",-4.9% and -17.9%
same,inhibition,"[7]; measured here: with cisplatin IC20, at 5 µM",-35.3% and -0.109%
same,inhibition,"[7]; single agent, at 5 µM",12% and -3.92%
same,inhibition,[8]; at 0.5 µM,-38.5% (inactive) and -21% (inactive)
same,inhibition,"[8]; measured here: combination with BGB at IC20, at 0.5 µM",-15.6% and -12.1%
same,inhibition,"[8]; measured here: combination with cisplatin at IC20, at 0.5 µM",-75% and -24%
same,inhibition,[9]; at 0.5 µM,-1.44% (inactive) and -1.69% (inactive)
same,inhibition,"[9]; measured here: combo with BGB at IC20, at 0.5 µM",-9.81% and -2.86%
same,inhibition,"[9]; measured here: combo with cisplatin at IC20, at 0.5 µM",5.04% and -2.25%
same,inhibition,[10]; at 0.5 µM,0.61% (inactive) and 5% (inactive)
same,inhibition,"[10]; measured here: inhibition with BGB combination, at 0.05 µM",-8.87% and -16%
same,inhibition,"[10]; measured here: inhibition with cisplatin combination, at 0.05 µM",-17.8% and -13.4%
same,inhibition,[11]; at 0.5 µM,-15.9% (inactive) and -16.5% (inactive)
same,inhibition,[11]; [17],-17.1% and -8.11%
same,inhibition,[11]; [18],-13.1% and -7.1%
same,inhibition,[12]; at 0.5 µM,-3.8% (inactive) and -6.04% (inactive)
same,inhibition,"[12]; measured here: BGB combination, at 0.5 µM",-11.6% and -4.26%
same,inhibition,"[12]; measured here: BGB combination, at 5 µM",-20.6% and -9.9%
same,inhibition,"[12]; measured here: cisplatin combination, at 0.5 µM",-1.34% and -15%
same,inhibition,"[12]; measured here: cisplatin combination, at 5 µM",-28.3% and -11.1%
same,inhibition,"[13]; BGB combination, concentration series, at 5 µM",5.74% and 12.9%
same,inhibition,[13]; at 0.5 µM,-0.42% (inactive) and 3.8% (inactive)
same,inhibition,"[13]; cisplatin combination, concentration series, at 5 µM",1.62% and 11.9%
same,inhibition,[14]; at 0.5 µM,9.7% (inactive) and 6.47% (inactive)
same,inhibition,"[14]; measured here: combo with BGB IC20, at 0.5 µM",1.83% and 2.24%
same,inhibition,"[14]; measured here: combo with cisplatin IC20, at 0.5 µM",4.24% and 3.81%
same,inhibition,[15],-19% (inactive) and -8.29% (inactive)
same,inhibition,[15]; cisplatin combination,-46.7% and 7.45%
